# Columns and labels:
# [1] = molecular target: T1, Ephrin type-A receptor 3 (Homo sapiens) (UniProt P29320); conditions: at 10 µM
# T1 sequence (whole entry): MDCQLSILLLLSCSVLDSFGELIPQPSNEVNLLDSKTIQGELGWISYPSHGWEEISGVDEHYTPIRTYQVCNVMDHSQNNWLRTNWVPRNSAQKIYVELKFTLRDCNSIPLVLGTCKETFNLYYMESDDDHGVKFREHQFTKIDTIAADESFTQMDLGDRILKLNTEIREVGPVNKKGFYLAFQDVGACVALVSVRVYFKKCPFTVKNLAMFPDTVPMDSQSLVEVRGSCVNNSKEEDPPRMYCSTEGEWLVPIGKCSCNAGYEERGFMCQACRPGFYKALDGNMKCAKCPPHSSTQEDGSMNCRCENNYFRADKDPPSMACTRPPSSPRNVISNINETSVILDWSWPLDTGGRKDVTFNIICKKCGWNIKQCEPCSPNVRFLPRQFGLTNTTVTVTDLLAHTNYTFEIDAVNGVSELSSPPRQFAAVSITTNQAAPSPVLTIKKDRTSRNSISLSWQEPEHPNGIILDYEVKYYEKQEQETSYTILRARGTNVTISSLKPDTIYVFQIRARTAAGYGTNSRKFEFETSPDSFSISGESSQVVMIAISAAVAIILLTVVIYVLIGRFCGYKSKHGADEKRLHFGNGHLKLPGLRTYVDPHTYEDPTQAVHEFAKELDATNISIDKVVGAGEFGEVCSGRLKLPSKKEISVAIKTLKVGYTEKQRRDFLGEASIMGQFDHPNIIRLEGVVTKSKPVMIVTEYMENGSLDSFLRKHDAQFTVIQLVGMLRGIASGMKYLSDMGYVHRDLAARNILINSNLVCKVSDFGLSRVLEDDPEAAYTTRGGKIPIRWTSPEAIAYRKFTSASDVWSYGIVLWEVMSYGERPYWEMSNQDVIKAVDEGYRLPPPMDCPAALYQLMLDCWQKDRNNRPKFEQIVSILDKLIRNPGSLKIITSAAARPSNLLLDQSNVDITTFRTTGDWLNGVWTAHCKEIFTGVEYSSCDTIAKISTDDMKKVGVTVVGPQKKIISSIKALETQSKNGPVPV
# [2] = molecular target: Ephrin type-A receptor 4 (Homo sapiens) (UniProt P54764); conditions: at 1 µM
# [3] = molecular target: Ephrin type-A receptor 4 (Homo sapiens) (UniProt P54764); conditions: at 10 µM
# [4] = molecular target: Ephrin type-A receptor 5 (Homo sapiens) (UniProt P54756); conditions: at 1 µM
# [5] = molecular target: Ephrin type-A receptor 5 (Homo sapiens) (UniProt P54756); conditions: at 10 µM
# [6] = molecular target: Ephrin type-A receptor 7 (Homo sapiens) (UniProt Q15375); conditions: at 1 µM
# [7] = molecular target: Ephrin type-A receptor 7 (Homo sapiens) (UniProt Q15375); conditions: at 10 µM
# [8] = molecular target: T2, Ephrin type-A receptor 8 (Homo sapiens) (UniProt P29322); conditions: at 1 µM
# T2 sequence (whole entry): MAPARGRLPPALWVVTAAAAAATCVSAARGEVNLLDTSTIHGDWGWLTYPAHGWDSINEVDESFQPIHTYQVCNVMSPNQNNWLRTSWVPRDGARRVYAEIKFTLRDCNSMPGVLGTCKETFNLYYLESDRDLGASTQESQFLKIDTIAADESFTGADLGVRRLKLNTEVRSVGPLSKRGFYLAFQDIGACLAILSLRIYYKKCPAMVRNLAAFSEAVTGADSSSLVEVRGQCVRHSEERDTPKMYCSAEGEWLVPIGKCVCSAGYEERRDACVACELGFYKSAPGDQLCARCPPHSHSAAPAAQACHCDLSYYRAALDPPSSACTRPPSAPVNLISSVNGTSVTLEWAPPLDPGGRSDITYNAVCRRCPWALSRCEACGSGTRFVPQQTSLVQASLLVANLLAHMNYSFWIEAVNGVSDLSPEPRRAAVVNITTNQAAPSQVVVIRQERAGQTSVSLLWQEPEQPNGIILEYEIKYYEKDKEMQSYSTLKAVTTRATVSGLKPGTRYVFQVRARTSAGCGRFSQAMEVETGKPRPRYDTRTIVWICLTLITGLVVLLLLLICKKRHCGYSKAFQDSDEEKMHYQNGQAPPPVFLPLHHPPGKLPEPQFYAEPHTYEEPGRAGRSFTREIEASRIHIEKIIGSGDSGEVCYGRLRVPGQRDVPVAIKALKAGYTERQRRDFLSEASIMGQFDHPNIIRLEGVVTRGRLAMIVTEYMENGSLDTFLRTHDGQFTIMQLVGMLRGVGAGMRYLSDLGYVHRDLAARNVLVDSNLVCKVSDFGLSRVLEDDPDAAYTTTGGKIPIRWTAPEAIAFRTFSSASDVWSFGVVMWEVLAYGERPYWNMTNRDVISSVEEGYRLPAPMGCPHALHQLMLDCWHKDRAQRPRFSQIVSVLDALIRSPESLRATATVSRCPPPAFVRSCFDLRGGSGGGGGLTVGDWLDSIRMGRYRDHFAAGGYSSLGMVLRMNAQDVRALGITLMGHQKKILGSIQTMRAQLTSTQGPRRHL
# [9] = molecular target: T2, Ephrin type-A receptor 8 (Homo sapiens); conditions: at 10 µM
# [10] = molecular target: T3, Ephrin type-B receptor 1 (Homo sapiens) (UniProt P54762); conditions: at 1 µM
# T3 sequence (whole entry): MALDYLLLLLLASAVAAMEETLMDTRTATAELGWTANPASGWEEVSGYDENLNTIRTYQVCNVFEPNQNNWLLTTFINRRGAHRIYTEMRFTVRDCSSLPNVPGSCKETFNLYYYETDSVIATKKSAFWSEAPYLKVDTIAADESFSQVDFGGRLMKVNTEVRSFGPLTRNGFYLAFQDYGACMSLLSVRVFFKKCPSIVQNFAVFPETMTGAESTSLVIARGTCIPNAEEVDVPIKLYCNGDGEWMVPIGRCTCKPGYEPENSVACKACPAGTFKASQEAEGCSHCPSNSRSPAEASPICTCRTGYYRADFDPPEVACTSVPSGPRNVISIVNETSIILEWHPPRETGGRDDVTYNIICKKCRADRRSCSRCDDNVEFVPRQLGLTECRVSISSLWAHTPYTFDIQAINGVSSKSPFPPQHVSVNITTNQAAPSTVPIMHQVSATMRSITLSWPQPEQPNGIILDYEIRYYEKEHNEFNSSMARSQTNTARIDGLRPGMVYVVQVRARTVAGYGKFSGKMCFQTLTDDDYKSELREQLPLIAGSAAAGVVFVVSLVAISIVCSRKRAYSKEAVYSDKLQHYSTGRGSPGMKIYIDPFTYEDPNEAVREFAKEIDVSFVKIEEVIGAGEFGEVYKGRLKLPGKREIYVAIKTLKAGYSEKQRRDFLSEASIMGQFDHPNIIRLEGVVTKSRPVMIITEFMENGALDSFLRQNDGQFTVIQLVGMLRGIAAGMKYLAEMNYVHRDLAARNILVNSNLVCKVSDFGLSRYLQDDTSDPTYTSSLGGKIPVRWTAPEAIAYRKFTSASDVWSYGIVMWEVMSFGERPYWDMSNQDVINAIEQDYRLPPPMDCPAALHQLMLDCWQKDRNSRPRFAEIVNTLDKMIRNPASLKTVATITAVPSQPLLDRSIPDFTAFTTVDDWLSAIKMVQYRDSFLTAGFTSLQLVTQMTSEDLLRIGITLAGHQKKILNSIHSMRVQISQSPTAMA
# Ephrin type-A receptor 7 (Homo sapiens), sequence (Q15375 28-998 limits assumed): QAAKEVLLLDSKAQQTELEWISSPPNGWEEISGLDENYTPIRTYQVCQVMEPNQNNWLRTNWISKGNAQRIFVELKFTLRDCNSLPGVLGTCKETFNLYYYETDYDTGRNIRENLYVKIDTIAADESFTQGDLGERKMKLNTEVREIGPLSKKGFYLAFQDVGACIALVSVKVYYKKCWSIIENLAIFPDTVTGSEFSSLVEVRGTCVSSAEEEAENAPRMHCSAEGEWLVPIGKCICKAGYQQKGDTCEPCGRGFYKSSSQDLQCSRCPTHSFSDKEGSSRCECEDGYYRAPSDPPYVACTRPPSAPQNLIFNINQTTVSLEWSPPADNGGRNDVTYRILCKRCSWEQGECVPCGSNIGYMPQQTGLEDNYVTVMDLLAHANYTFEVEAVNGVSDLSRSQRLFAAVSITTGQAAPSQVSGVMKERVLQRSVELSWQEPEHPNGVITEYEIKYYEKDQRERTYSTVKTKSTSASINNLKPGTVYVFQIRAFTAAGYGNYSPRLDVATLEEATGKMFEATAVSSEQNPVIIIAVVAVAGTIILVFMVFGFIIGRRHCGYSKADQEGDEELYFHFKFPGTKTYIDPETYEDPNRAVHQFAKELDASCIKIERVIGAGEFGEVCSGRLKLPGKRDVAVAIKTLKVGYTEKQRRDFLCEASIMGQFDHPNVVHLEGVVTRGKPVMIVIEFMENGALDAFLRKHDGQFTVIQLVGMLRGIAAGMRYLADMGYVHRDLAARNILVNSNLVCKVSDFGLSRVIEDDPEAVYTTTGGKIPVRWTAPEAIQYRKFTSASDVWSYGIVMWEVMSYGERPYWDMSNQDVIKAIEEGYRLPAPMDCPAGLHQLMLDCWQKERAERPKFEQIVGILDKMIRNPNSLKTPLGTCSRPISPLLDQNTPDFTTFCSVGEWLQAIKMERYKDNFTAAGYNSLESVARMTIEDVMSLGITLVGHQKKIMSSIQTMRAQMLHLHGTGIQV
# Ephrin type-A receptor 4 (Homo sapiens), sequence (P54764 whole entry): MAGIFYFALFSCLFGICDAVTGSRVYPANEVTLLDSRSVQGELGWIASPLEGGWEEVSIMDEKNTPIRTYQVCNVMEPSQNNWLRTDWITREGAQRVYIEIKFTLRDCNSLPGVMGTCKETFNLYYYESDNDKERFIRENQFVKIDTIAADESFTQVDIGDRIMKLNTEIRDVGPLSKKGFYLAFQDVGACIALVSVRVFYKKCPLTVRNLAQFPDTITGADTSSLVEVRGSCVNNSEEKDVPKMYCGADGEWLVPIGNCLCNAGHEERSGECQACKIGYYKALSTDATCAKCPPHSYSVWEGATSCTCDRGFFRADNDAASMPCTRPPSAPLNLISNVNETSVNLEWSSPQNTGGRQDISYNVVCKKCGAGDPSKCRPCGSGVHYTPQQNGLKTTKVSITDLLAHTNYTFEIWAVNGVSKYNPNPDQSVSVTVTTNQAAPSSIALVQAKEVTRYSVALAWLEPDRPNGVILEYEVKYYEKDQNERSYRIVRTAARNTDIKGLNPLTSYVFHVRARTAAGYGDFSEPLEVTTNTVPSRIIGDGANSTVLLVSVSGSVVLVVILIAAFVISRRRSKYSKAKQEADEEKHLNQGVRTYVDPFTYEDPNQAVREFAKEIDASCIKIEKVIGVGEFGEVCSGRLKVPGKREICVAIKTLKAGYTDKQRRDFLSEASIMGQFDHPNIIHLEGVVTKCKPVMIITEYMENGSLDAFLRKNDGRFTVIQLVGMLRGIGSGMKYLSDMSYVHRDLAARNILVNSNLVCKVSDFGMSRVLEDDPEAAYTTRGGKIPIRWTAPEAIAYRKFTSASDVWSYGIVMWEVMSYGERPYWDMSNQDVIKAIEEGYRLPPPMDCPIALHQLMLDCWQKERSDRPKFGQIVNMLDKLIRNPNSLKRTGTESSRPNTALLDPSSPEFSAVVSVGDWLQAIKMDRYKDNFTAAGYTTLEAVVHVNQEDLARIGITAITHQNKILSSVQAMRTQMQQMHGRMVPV
# Ephrin type-A receptor 5 (Homo sapiens), sequence (P54756 whole entry): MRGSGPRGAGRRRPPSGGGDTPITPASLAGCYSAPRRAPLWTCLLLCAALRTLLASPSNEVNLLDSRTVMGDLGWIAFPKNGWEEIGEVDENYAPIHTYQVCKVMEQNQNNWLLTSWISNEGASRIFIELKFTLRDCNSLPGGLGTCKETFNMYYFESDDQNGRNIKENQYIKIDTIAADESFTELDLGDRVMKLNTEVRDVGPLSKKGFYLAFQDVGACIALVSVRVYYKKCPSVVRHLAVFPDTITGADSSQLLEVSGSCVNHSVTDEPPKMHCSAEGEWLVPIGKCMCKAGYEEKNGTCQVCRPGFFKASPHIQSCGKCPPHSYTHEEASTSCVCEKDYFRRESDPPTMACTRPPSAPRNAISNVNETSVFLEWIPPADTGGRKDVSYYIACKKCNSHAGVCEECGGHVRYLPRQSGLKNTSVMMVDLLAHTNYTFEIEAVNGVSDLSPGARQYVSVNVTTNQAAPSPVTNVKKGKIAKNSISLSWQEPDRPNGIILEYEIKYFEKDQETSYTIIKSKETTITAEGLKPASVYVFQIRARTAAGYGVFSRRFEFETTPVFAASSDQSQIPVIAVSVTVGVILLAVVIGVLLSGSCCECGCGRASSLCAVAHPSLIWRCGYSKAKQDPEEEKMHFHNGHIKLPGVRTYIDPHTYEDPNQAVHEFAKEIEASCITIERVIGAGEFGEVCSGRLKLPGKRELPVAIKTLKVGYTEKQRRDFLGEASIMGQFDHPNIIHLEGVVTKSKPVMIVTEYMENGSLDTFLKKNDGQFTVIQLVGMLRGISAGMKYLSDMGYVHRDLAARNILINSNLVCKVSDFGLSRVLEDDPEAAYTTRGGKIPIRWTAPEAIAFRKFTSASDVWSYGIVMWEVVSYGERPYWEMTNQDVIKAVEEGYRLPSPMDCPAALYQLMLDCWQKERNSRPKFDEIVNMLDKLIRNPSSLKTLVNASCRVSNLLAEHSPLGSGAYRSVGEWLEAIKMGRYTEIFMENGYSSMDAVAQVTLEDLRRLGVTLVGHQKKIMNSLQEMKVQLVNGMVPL
compound,measurement,setting,value
CO[C@H]1[C@@H](OC)C[C@H](C)[C@@H](OC)C2=CC(=O)C=C(NC(=O)/C(C)=C/C=C/[C@H](OC)[C@@H](OC(N)=O)/C(C)=C/[C@@H]1C)C2=O,residual activity,[1],85%
same,residual activity,[2],110%
same,residual activity,[3],112%
same,residual activity,[4],107%
same,residual activity,[5],95%
same,residual activity,[6],95%
same,residual activity,[7],96%
same,residual activity,[8],96%
same,residual activity,[9],105%
same,residual activity,[10],109%
